Structures are written as SMILES. In all, about 96,000 compounds went through this assay and about 20,000 (21%) were called active. A selection follows. Unmarked numbers belong to inactive results.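 Rule for the calls: active = CYP2C19 inhibition above a set limit at 5 µM in the primary screen (cut at about 50% in these data); inactive = the rest.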

In the assay the target is Cytochrome P450 2C19 (Homo sapiens) (UniProt P33261). The assay is described as follows: blockers of cytochrome P450 2C19 activity – biochemical, luminescence, ADME assay, primary screen (AID 778).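 Note: plate controls were negative control wells for no effect and 2.5 mM tranylcypromine positive control for full effect.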 Conditions: CYP2C19 Supersomes, luciferin-H EGE luminescence, 30 min; at 5 µM; stronger effect = higher value.
Sequence of Cytochrome P450 2C19 (Homo sapiens) (P33261 whole entry, looked up): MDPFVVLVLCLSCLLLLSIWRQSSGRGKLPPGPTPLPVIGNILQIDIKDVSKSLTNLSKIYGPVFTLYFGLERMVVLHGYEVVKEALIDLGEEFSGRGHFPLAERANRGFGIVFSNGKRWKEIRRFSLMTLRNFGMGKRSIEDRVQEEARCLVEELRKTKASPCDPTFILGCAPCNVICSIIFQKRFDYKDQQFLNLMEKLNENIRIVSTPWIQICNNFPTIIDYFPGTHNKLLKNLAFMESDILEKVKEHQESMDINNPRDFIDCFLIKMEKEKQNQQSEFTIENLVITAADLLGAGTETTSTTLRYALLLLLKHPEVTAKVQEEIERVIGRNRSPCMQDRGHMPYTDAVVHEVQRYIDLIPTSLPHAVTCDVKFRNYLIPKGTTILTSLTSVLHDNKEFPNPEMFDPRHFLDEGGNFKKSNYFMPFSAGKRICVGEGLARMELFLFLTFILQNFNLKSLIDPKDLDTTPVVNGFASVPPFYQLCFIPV
Take `CCCCCCCCOC1OC(CO)C(O)C(O)C1NC(C)=O` (stereo not drawn): the inhibition (usually the relative decrease from the control value, in per cent) was -4.2%. As for `CCC(C)(C)NC(=O)C(c1cccn1C)N(Cc1ccc(C)cc1)C(=O)Cn1nnc2ccccc21` (stereo not drawn), the figure is 35.9%; as for `Clc1ccc(Nc2nc(-c3cccs3)cs2)nc1`, 0.8%. As for `Cc1ccc(C(c2sc3nc(C)nn3c2O)N2CCN(c3ccc(F)cc3)CC2)cc1` (stereo not drawn), the figure is 42.9%; as for `C/C(=N\c1nc2ccccc2n1C)c1cc(Cl)ccc1O`, -5.8%. With `CCOc1cccc(C(=O)Nc2cccnc2)c1` the figure was -3.6%. Consider `COc1ccc2c(c1OC)C(=O)OC2Nc1nc(-c2ccccc2)cs1` (stereo not drawn), for which the inhibition was 12%. Turning to `O=C1c2ccccc2C(=O)N1CC1c2ccccc2CCN1S(=O)(=O)c1ccccc1` (stereo not drawn), the inhibition was 36.9%. As for `O=S(=O)(c1cccs1)N1CCN(Cc2ccccc2)CC1`, the figure is 98.1% (active).

With `COc1ccc(OC)c(C(=O)c2coc3ccc(O)c(CN4CCOCC4)c23)c1`, the inhibition is 52.4% (active). Regarding `CCn1nnc(NC(=O)c2cc(Cl)c(OC)c(Cl)c2)n1`, the inhibition is 61.3% (active). Turning to `CC(C)(C)n1nc2c(c1NC(=O)c1ccc(S(=O)(=O)N3CCCC3)cc1)CS(=O)C2` (stereo not drawn), the inhibition is 10.7%.

With `CC(=O)NC(Cc1ccc(F)cc1)C(=O)O` (stereo not drawn), the inhibition was -5.1%.

Regarding `COc1ccc(Cl)cc1S(=O)(=O)N1CCN(CC(=O)C(C)(C)C)CC1`, the inhibition was 85.9% (active). `COc1ccc(-c2noc(-c3cccc(OC)c3OC)n2)cc1OC`: the inhibition is 22.7%.

`O=C(Nc1cc(N2CCOCC2)ncn1)NC1(C(F)(F)F)Oc2ccc(Cl)cc2O1` (stereo not drawn): the inhibition is 1%.

For the compound `O=C(CSCc1ccccc1Cl)NNC(=O)c1ccccc1`, the inhibition is 40.1%. With `COc1ccc(-c2nn3c(-c4ccccc4)nnc3s2)cc1OC` the figure was 0.9%. As for `O=C(NC1=NCCS1)[C@H](Cc1ccccc1)N1C(=O)c2ccccc2C1=O`, the figure is 57.5% (active); as for `COC(=O)c1ccc(Oc2nc(Nc3ccc(F)cc3)nc(N3CCCC3)n2)cc1`, 32.3%; as for `Cc1cccc(N2CC(C)Cn3c2nc2c3c(=O)n(CC(=O)OCc3ccccc3)c(=O)n2C)c1` (stereo not drawn), 66.5% (active).

Turning to `CCOC(=O)N1CCN(C(=O)CN(C2CCCCC2)S(C)(=O)=O)CC1`, the inhibition was -5.6%. Consider `CC(C)(C)NC(=O)c1cc(NC(=O)c2ccco2)cc(NC(=O)c2ccco2)c1`, for which the inhibition is 20.8%. With `CC(=O)Nc1ccc(NC(=O)c2sc3nc4c(c(-c5ccc(C)cc5)c3c2N)CCC4)cc1` the figure was -6.7%; with `Nc1ccccc1SCc1cc([N+](=O)[O-])cc2c1OCOC2`, 19.4%; with `CC(C)NC(=O)CSc1nnc(COc2ccccc2Cl)o1`, 60.8% (active). With `CCNc1nc(N)nc(Oc2ccc(OCC)nn2)n1` the figure was -16.2%; with `CCn1c(SCC(=O)c2ccc3ccccc3c2)nnc1-c1cccs1`, 15.7%. In the case of `CCN(c1ccccc1)S(=O)(=O)c1ccc(C(=O)Nc2nccs2)cc1`, the inhibition was -4.3%.

In the case of `Cc1ccccc1-n1c(C)cc(/C=N/NC(=O)c2ccc(CN3CCOCC3)cc2)c1C`, the inhibition is 24.3%. As for `CCN(CC(=O)NC1CCS(=O)(=O)C1)c1nc(-c2cccnc2)nc2ccccc12` (stereo not drawn), the figure is 4.6%; as for `Cc1cc([N+](=O)[O-])c(-c2ccc(/C=N/n3cnnc3)o2)cc1Cl`, 63.7% (active).

As to `CC(=O)c1cc(NC(=O)c2ccccc2)c(=O)oc1/C=C/N(C)C`, the inhibition is 0.3%. With `Cc1ccc2[nH]c(=O)c(CN(CCCN(C)C)C(=O)Nc3cccc(Cl)c3)cc2c1`, the inhibition is -4.4%.

Turning to `Cc1ccc(Oc2ccc(N)cc2)cc1`, the inhibition was 87.9% (active).

As to `CCOc1ccc(-c2nnn(CC(=O)N3CCN(c4ccc(F)cc4)CC3)n2)cc1OCC`, the inhibition was 18.2%. With `C(=N\n1cnnc1)/c1cccnc1` the figure was -5.3%; with `CS(=O)(=O)N(CC(=O)N1CCN(Cc2ccccc2)CC1)c1ccc2c(c1)OCCO2`, 17.4%; with `CCCCSc1nnc(-c2ccc(NC(=O)CC)cc2)n1C`, 21.4%. Take `CCOC(=O)N1CCC(NC(=O)C(C)n2c3ccccc3c3cnn(C)c(=O)c32)CC1` (stereo not drawn): the inhibition is 5.1%.

With `O=C(NCc1ccccn1)c1c(O)c2c([nH]c1=O)CCCC2`, the inhibition was 11.7%. Take `CC(=O)N(CN1C(=O)C2CC=CCC2C1=O)c1cccc(Cl)c1` (stereo not drawn): the inhibition is 46.5%. As for `CCn1c(NCCc2ccc(OC)c(OC)c2)nc2c1c(=O)n(C)c(=O)n2C`, the inhibition was 1.8%. As for `O=C(COC(=O)C12CC3CC(CC(C3)C1)C2)NCc1ccco1`, the figure is 35.7%; as for `Cc1c(Br)cc(C(=O)N2CCCCCC2)c(C)c1C`, 96% (active).

As for `COc1ccc(NC2CC(=O)N(C)C2=O)cc1` (stereo not drawn), the inhibition is -10.3%. Take `Cc1c2cn[nH]c(=O)c2c(C)n1Cc1ccc(F)cc1`: the inhibition was 48.3%.

For `O=C1C(Cl)=C(N2CCOCC2)C(=O)N1c1ccccc1`, the inhibition is 84.7% (active).

`CCN(CC)c1ccc2oc(=O)c(C)nc2c1`: the inhibition is 18.7%. With `CCOc1cc(C(=O)Nc2ncccn2)cc(OCC)c1OCC` the figure was 7.1%. As for `COc1ccc(OC)c(NC(=O)CCN2CCC(C)CC2)c1`, the figure is 89.8% (active); as for `CC(=NCC1CCCO1)c1c(O)[nH]c(=O)[nH]c1=O` (stereo not drawn), -7.7%; as for `CC1(C)Cc2c(sc3nc(SCC(=O)NCc4ccccc4)n(-c4ccccc4)c(=O)c23)CS1`, 1.8%. As for `COc1cc(/C=C(\C#N)c2nc3c(s2)CC(C)CC3)ccc1O` (stereo not drawn), the figure is 2.4%; as for `CCOc1cccc(/C(O)=C2/C(=O)C(=O)N(CCOC)C2c2ccncc2)c1` (stereo not drawn), -18.2%; as for `CCOC(=O)N1CCN(C(=O)C2CCN(S(C)(=O)=O)CC2)CC1`, -15%. On to `CC1CN(c2cc(=O)n(-c3cccc(Br)c3)c(=O)[nH]2)CC(C)O1` (stereo not drawn), for which the inhibition was -14.8%. `O=C(O)CCN=C1CCc2ccccc2N1`: the inhibition was 0.2%. As for `COc1ccc(C)cc1-n1nnnc1SCC(=O)c1cc(C)n(Cc2ccco2)c1C`, the figure is 98.7% (active); as for `CCCOc1ccc2c3c(c(=O)oc2c1OCCC)CCC3`, 49.9%; as for `O=C(NC1CCCCC1)c1ccc(CNc2c(N3CCOCC3)c(=O)c2=O)cc1`, 9.7%. As to `CCC(=O)NC(NCC1CCCO1)C(Cl)(Cl)Cl` (stereo not drawn), the inhibition was 8.6%. With `O=C(NCc1ccccn1)c1cc2ccccc2oc1=O` the figure was 1.3%.
